A short description of test [1]: Her2 expression decrease, cell viability multiplex – SKBR3 breast tumor cells, AlphaScreen, ATP viability, primary screen (AID 461;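 active = Her2 level under about 52% in both replicate screens, with viability over 70% of control, limit read from the data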;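 as to Her2 level: lower value means less Her2 protein in the cells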;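 as to viability: percent of carrier control wells set as 100% viability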). The settings on record: SKBR3 Her2 protein level, 18-24 h, measured here: SKBR3 viability, ATP luminescence, at 10 µM.
The target of test [2] is Receptor tyrosine-protein kinase erbB-2 (Homo sapiens) (UniProt P04626). Described as above. The settings on record: 18-24 h, at 10 µM, stronger effect = lower value.
The nature of test [3]: reduced viability of SK-BR-3 breast cancer cells – cell-based, 24 h, human, pilot screen (AID 572;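 active = viability at or below 10% of carrier control in both of two separate runs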;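 also: compound exposure lasted between 18 and 24 h rather than exactly 24 h; 100% = carrier-treated control wells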). The settings on record: SK-BR-3 viability, CellTiter-Glo luminescence, at 10 µM, stronger effect = lower value.
Test [4] in a line: HUVEC growth inhibition – cell-based, human, primary screen (AID 575;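 active = viability at or below 30% in both replicate assays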;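 also: 100% = median of untreated cell wells with 0.1% DMSO on each plate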). The settings on record: HUVEC proliferation, CellTiter-Glo luminescence, 72 h; at 10 µM; stronger effect = lower value.
A short description of test [5]: H69AR cell proliferation blockers – human, duplicate replicates, primary screen (AID 580;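 active = viability at or under a set limit in both replicates, limit being median viability minus 3 SD, cut at about 48% in these data, passing the limit was not always enough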;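 also: 100% = mean luminescence of untreated wells and 0% = no signal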). To be noted: H69AR lung tumor cells viability, ATP luminescence, 72 h; at 10 µM; stronger effect = lower value.
Test [6] in a line: MRP1 drug-resistance reversers in H69AR cells – cell-based, doxorubicin co-treatment, pilot screen (AID 601;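 active = viability loss from added drug above about 55%, and viability with drug at most 40%, in both replicates, limit read from the data, passing the limit was not always enough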). To be noted: CellTiter-Glo, 72 h, at 10 µM; for differential viability (reversal): stronger effect = higher value.
Test [7] is described as follows: yeast transport mutant growth inhibition pilot in 384-well plates, post-Golgi transport modulator project (AID 636; in the data active = inhibition above about 31%). The settings on record: absorbance 615 nm, about 18 h, stronger effect = higher value.
Test [8] can be described thus: growth suppression of yeast trafficking mutant, preliminary HTS, modulators of trafficking downstream of Golgi apparatus project, 1536-format plate, OD 615 nm (AID 637; in the data active = inhibition above about 30%). The settings on record: yeast transport mutant growth, absorbance 615 nm, 18 h; stronger effect = higher value.
Test [9] in a line: S. cerevisiae growth inhibition in permissive medium (OD615), pilot counter-assay for S. cerevisiae lifespan shortening project, permissive growth control (AID 705;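 active = growth inhibition above 25% in both replicates, a cutoff set 3 SD above the mean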). To be noted: OD615, 24 h, at 10 µM, stronger effect = higher value.
Test [10] is described as follows: S. cerevisiae growth inhibition in restrictive medium, OD615, pilot screen, restrictive growth control, yeast lifespan reduction project (AID 706;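 active = growth inhibition above a set limit, 3 SD over mean compound inhibition, in both replicates, cut at about 43% in these data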;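 also: modified DeaD lifespan yeast strain shifted to restrictive glucose medium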). The settings on record: OD615, 48 h, at 10 µM, stronger effect = higher value.
The nature of test [11]: doxorubicin toxicity protection in MRP-1 cells – H69AR cells, CellTiter-Glo, duplicate, MRP-1 activator project, pilot screen (AID 807).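 Also: compound pretreatment 18-22 h then 72 h combined with doxorubicin; 0% = doxorubicin alone and 100% = vehicle without doxorubicin.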 To be noted: H69AR viability with doxorubicin, CellTiter-Glo luminescence; at 10 µM; stronger effect = higher value.
Test [12] is described as follows: viability of HCT116 without oncogenic beta-catenin – human colon tumor cells, pilot screen (AID 823;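 active = cell viability at or below a set limit in both duplicate runs, the limit being the all-compound median minus 4 SD, cut at about 23% in these data, passing the limit was not always enough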;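 also: 0% = wells killed by 20 µM Hyamine and 100% = untreated DMSO cell wells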). To be noted: HCT116 beta-catenin knockout viability, CellTiter-Glo, 60 h; at 10 µM; stronger effect = lower value.
Test [13] in a line: viability of PTEN-null HCT116 cells – cell-based, HCT116 clonal line, CellTiter-Glo, pilot screen (AID 824;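 active = viability at or below 27.92% in each of two runs, the all-compound median minus 4 SD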;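 also: 0% = 20 µM Hyamine control and 100% = vehicle cell control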). The settings on record: HCT116 PTEN-deleted viability, 60 h, at 10 µM, stronger effect = lower value.
Test [14] in a line: RAM pathway blockade in budding yeast – dse1pr::URA3 reporter, 5-FOA selection, pilot screen (AID 869;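 active = inhibition over a set limit, the all-compound mean plus 3 SD, in both replicate runs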;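 also: 0% = DMSO wells with no growth and 100% = 10 µM 1-NA-PP1 with full growth; RAM network block rescues cells from 5-FOA so hits raise OD615 growth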). The settings on record: S. cerevisiae dse1pr::URA3 5-FOA growth, OD615, 2 d; at 10 µM; stronger effect = higher value; strain carries analog-sensitive mutant Cbk1 kinase.
Test [15] in a line: RAM signaling pathway blockade in yeast – S. cerevisiae, Pdr1DBD-CYC8 efflux-inhibited sensitized strain, primary screen (AID 1298;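 active = RAM network inhibition above 8.4% in each of two replicates, 3 SD over the compound average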;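 also: 0% = DMSO untreated cells without growth and 100% = 10 µM 1-NA-PP1 full growth; higher means more yeast growth rescued from 5-FOA killing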). To be noted: S. cerevisiae cbk1-as DSE1-URA3 strain, 5-FOA growth OD615, 2 d; at 50 µM; stronger effect = higher value.
Setting [16] is: H69AR cells + 2 uM doxorubicin, measured here: viability with 2 uM doxorubicin, stronger effect = lower value.
Where [17] appears, read: H69AR cells, compound alone cytotoxicity.

Results filed as inconclusive are left out. The source made the active and inactive calls.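 The calls were made as follows, unless noted: active = viability increase at or above a cutoff of the median across tested compounds plus 3 SD (cut at about 8.5% in these data, passing the limit was not always enough); inconclusive = some gains above the cutoff, reason not given; inactive = the rest.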

Receptor tyrosine-protein kinase erbB-2 (Homo sapiens), sequence (P04626 whole entry, looked up): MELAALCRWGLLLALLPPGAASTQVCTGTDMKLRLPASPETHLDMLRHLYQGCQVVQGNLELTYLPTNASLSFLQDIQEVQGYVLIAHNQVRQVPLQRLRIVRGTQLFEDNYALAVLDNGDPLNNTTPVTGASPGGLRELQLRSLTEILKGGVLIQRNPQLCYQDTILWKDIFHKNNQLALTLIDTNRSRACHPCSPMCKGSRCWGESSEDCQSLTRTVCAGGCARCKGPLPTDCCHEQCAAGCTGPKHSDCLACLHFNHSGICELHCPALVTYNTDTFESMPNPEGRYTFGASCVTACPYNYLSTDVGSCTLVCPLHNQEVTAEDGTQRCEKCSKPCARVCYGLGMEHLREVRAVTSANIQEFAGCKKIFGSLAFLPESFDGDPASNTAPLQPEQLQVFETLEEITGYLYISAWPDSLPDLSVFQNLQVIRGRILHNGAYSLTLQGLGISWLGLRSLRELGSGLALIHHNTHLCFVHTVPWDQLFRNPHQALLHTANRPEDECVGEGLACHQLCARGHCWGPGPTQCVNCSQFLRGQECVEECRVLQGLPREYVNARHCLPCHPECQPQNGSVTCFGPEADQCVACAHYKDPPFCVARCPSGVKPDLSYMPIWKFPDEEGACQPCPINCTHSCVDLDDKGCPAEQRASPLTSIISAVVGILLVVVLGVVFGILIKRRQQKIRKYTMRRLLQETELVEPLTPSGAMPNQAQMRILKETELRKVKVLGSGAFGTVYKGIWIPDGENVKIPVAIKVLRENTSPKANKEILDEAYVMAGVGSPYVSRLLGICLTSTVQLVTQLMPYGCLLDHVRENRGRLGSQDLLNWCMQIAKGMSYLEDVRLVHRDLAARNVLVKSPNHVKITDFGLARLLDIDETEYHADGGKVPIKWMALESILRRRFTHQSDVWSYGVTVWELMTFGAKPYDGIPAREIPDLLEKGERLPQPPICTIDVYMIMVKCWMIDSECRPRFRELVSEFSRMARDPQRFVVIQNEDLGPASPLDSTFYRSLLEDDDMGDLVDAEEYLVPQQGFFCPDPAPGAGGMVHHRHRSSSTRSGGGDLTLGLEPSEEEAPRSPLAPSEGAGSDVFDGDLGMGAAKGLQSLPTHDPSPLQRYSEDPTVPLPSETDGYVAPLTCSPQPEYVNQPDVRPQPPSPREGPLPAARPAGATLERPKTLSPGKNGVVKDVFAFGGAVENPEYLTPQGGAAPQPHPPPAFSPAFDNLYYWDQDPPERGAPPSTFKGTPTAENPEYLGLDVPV

Take `O=C(c1ccc(Br)o1)N(Cc1ccccc1)c1ccccn1`: the viability was 93.5% in [1]; 93.5% (inactive) in test [3]; 99.6% (inactive) in test [4]; 92.9% (inactive) in test [5]; 90.7% in [6] (setting [16]); 92.9% in [6] (setting [17]). The values for the viability in [12] and in test [13] were 94.9% (inactive) and 84% (inactive), respectively. In addition, the Her2 level in test [2] was 102% (inactive). Also, the differential viability (reversal) in test [6] (H69AR cells + 2 uM doxorubicin) is 2.17% (inactive). For the same compound, the results for the inhibition in test [7], in [8] and in test [14] were 1.49% (inactive), -0.98% (inactive) and 1.94% (inactive), respectively. The growth inhibition was -3.17% (inactive) in test [9] and -6.46% (inactive) in test [10]. In addition, the viability increase in [11] is -6.28% (inactive). Moreover, the RAM network inhibition in test [15] was 12% (inactive).
As for `O=C(O)c1ccc(-c2ccc(O)c(F)c2)cc1`, the viability in test [1] is 94%; in test [3], 94% (inactive); in test [4], 92.8% (inactive); in [5], 82.9% (inactive); in [6] (setting [16]), 88.6%; in [6] (setting [17]), 82.9%. The viability in [12] was 99.3% (inactive); in test [13], 97.4% (inactive). In addition, in [2], the Her2 level was 167% (inactive). For the same compound, the differential viability (reversal) in test [6] (H69AR cells + 2 uM doxorubicin) was -5.75% (inactive). Also, the figures for the inhibition in test [7], in test [8] and in test [14] were -0.4% (inactive), 1.5% (inactive) and -0.17% (inactive), respectively. Besides, the growth inhibition in test [9] is -8.37% (inactive); in test [10], 12.1% (inactive). Also, in test [11], the viability increase was -2.66% (inactive). Besides, the RAM network inhibition in test [15] was -2.4% (inactive).
Take `CC(Oc1ccccc1)C(=O)NC1CC(C)(C)NC(C)(C)C1` (stereo not given): the viability in [1] is 92%; in test [3], 92% (inactive); in test [4], 79.8% (inactive); in test [5], 94% (inactive); in [6] (setting [16]), 91%; in test [6] (setting [17]), 94%. The figures for the viability in [12] and in [13] were 97.1% (inactive) and 96.9% (inactive), respectively. In test [2], the Her2 level was 92.5% (inactive). The differential viability (reversal) in test [6] (H69AR cells + 2 uM doxorubicin) is 2.97% (inactive). In addition, the figures for the inhibition in test [7], in test [8] and in [14] were -2.69% (inactive), -1% (inactive) and -0.135% (inactive), respectively. For the same compound, the growth inhibition was -11.8% (inactive) in test [9] and -2.76% (inactive) in [10]. In test [11], the viability increase is -3.63% (inactive). Further, in [15], the RAM network inhibition is 2.18% (inactive).
As for `CCC(C)NC(=O)c1cc(CC(C)C)on1` (stereo not given), the viability in [1] was 84%; in test [3], 84% (inactive); in [4], 95.5% (inactive); in [5], 83.6% (inactive); in [6] (setting [16]), 94.7%; in test [6] (setting [17]), 83.6%. Also, the viability in test [12] was 102% (inactive); in test [13], 103% (inactive). Further, in [2], the Her2 level was 111% (inactive). In addition, in test [6] (H69AR cells + 2 uM doxorubicin), the differential viability (reversal) was -11.1% (inactive). The inhibition in test [7] was -0.26% (inactive); in [8], 18.3% (inactive); in test [14], -0.07% (inactive). In addition, the growth inhibition in test [9] is -2.93% (inactive); in [10], -0.685% (inactive). Further, the viability increase in test [11] was 1.13% (inactive). For the same compound, the RAM network inhibition in test [15] was 2.69% (inactive).
As to `CCCc1cc(=O)oc2c(C)c3occ(C)c3cc12`, the viability in test [1] is 112%; in test [3], 112% (inactive); in [4] it was 64.8% (inactive); in test [5] it was 98.2% (inactive); in test [6] (setting [16]), 93.3%; in test [6] (setting [17]) it was 98.2%. Moreover, the results for the viability in test [12] and in [13] were 77.4% (inactive) and 79.5% (inactive), respectively. Moreover, in [2], the Her2 level was 99.5% (inactive). Also, in test [6] (H69AR cells + 2 uM doxorubicin), the differential viability (reversal) was 4.94% (inactive). Also, the values for the inhibition in test [7], in test [8] and in test [14] were -0.68% (inactive), -3.02% (inactive) and 3.16% (inactive), respectively. The growth inhibition in test [9] is -2.79% (inactive); in test [10] it was 0.83% (inactive). The viability increase in [11] was -4.59% (inactive). Further, the RAM network inhibition in test [15] is 3.02% (inactive).
With `COc1ccc(NC(=O)CN(c2ccc(C(C)C)cc2)S(=O)(=O)c2c(C)noc2C)cc1OC`, the viability was 90.5% in test [1]; 90.5% (inactive) in test [3]; 58.7% (inactive) in [4]; 84.9% (inactive) in test [5]; 91.3% in [6] (setting [16]); 84.9% in test [6] (setting [17]). In addition, the values for the viability in [12] and in test [13] were 94.5% (inactive) and 90.8% (inactive), respectively. Further, in test [2], the Her2 level was 99% (inactive). Further, the differential viability (reversal) in test [6] (H69AR cells + 2 uM doxorubicin) is -6.37% (inactive). The inhibition in test [7] was 1.41% (inactive); in test [8] it was -2.17% (inactive); in [14] it was 3.67% (inactive). The growth inhibition was -14.5% (inactive) in test [9] and -5.8% (inactive) in [10]. For the same compound, the viability increase in test [11] was -3.99% (inactive). In addition, in test [15], the RAM network inhibition was 3.37% (inactive).
Regarding `CN(C)CCN1C(=O)C(O)=C(C(=O)c2cc3ccccc3o2)C1c1ccc(N(C)C)cc1` (stereo not given), the viability is 98.5% in test [1]; 98.5% (inactive) in test [3]; 94.1% (inactive) in [4]; 90.2% (inactive) in test [5]; 88.5% in test [6] (setting [16]); 90.2% in [6] (setting [17]). The viability was 105% (inactive) in [12] and 103% (inactive) in [13]. Also, the Her2 level in test [2] is 105% (inactive). The differential viability (reversal) in [6] (H69AR cells + 2 uM doxorubicin) was 1.66% (inactive). Further, the inhibition in test [7] was -3.47% (inactive); in [8] it was 1.17% (inactive); in [14], 0.685% (inactive). In addition, the growth inhibition was -14.2% (inactive) in [9] and -14.1% (inactive) in test [10]. Further, the viability increase in test [11] is -0.2% (inactive). Besides, the RAM network inhibition in test [15] was 2.42% (inactive).
`COc1ccc(NC(=O)CSc2nc3c(c(=O)n2-c2ccc(F)cc2)SCC3)cc1`: the viability in [1] was 100%; in test [3], 100% (inactive); in test [4], 81.3% (inactive); in [5], 95.5% (inactive); in test [6] (setting [16]), 92.2%; in [6] (setting [17]) it was 95.5%. Also, the viability is 94% (inactive) in test [12] and 90.7% (inactive) in test [13]. In addition, the Her2 level in [2] was 102% (inactive). Besides, the differential viability (reversal) in test [6] (H69AR cells + 2 uM doxorubicin) was 3.3% (inactive). The values for the inhibition in test [7], in [8] and in test [14] were -6.27% (inactive), -1.15% (inactive) and -0.265% (inactive), respectively. In addition, the growth inhibition in test [9] is -8.95% (inactive); in test [10], -14.3% (inactive). For the same compound, the viability increase in test [11] was 0.22% (inactive). Moreover, the RAM network inhibition in [15] was 3.09% (inactive).
With `CCOC(=O)/C(C#N)=C(/C)c1ccc(OC)cc1`, the viability in [1] was 96%; in test [3], 96% (inactive); in [4] it was 110% (inactive); in test [5], 102% (inactive); in test [6] (setting [16]), 96.2%; in [6] (setting [17]) it was 102%. The results for the viability in [12] and in test [13] were 99.5% (inactive) and 99% (inactive), respectively. Also, in test [2], the Her2 level is 104% (inactive). Further, in test [6] (H69AR cells + 2 uM doxorubicin), the differential viability (reversal) was 5.39% (inactive). Also, the inhibition is -2.53% (inactive) in test [7], -7.74% (inactive) in [8] and 1.11% (inactive) in [14]. For the same compound, the growth inhibition in test [9] is -14.7% (inactive); in [10], -5.52% (inactive). Further, the viability increase in test [11] was 0.09% (inactive). For the same compound, the RAM network inhibition in [15] is 3.87% (inactive).
As to `CC(=O)Nc1ccc(S(=O)(=O)Nc2nc3c(s2)CCCC3)cc1`, the viability in test [1] was 106%; in test [3], 106% (inactive); in test [4], 106% (inactive); in [5], 99.5% (inactive); in test [6] (setting [16]), 88%; in test [6] (setting [17]), 99.5%. The values for the viability in [12] and in test [13] were 95.1% (inactive) and 90.7% (inactive), respectively. For the same compound, the Her2 level in [2] is 103% (inactive). Besides, the differential viability (reversal) in test [6] (H69AR cells + 2 uM doxorubicin) was 11.5% (inactive). Moreover, the inhibition in test [7] was -8.93% (inactive); in [8], -9.52% (inactive); in [14] it was 1.9% (inactive). In addition, the values for the growth inhibition in test [9] and in [10] were 4.96% (inactive) and 12.8% (inactive), respectively. Besides, the viability increase in test [11] was -1.41% (inactive). Further, in test [15], the RAM network inhibition was 2.5% (inactive).
